Hit rate of the full screen: of about 53,000 sequences, about 3,700 (7%) were called active. Many of the other results were omitted from the sample, so actives are more common in it than they were. Unmarked numbers belong to inactive results.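 How the source made its calls: active means gene knockdowns whose robust z-score for IL-1 alpha signal is at least 2 or at most -2, so actives lie on both sides; inactive means the rest.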
Experiment: Components of the Cytosolic LPS Sensing Pathway: Gene Identification via Genome-wide siRNA Screen;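 further: robust z of the log signal after scaling to non-targeting control siRNA wells of the plate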
Conditions: RAW264.7 macrophages, IL-1a HTRF, actives lie on both sides, screened at 100 nM (by protocol), cells primed 5 h with Pam3CSK4 first
Method in brief: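 Cells (RAW264.7, 1×10^4 per well) were transfected with siRNA at 100 nM and cultured 48h at 37 degrees C. Pam3CSK4 was added for 5 hours; LipidA transfection followed for 24 hour. IL-1a was then measured by HTRF.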

Sequence	z-score
GGAAGAGGAGGUGACAUACTT against Exd1	-1.15
GGUAGAAAACAUAAAUGGUTT against Sec16a	1.71
GCGAGAUUGGUGCAAAACUTT against Grem1	-1.43
GGGUGAUAAGCAGUUAUACTT against Wdr75	1.33
GGGUAUUCCUUCCAACACCTT against Lrrc4	-2.14 (active)
GGAGUUUGAUCAGAUCCUATT against Asf1b	1.74
GGUGCUCAAUAAAUGUAAATT against Cd151	-1.26
GGAUGUGGUUCAGAAGGCCTT against Stab1	-0.29
GGCUGGAGAUCUCUCAAAGTT against Nkain2	1.64
GUGUAGCUCUUCACAGUUATT against Fgf2os	0.673
CGCAGGACUAUAAACUGAATT against Ptdss2	0.954
GGAUUAUGAUUUGCCUGAUTT against 4932414N04Rik	1.05
GGCAAGCUUCCAGAUCGAATT against Adam23	0.0113
GAGGGACUGUAAUGUUGACTT against Olfr560	0.0877
CCAUAAACGACGAAAUGAUTT against Usp11	0.189
GGUGUAUGCGUCACUAGAATT against Rxra	0.0162
GGUAUUAUCUGCAUGGGCATT against Mkrn3	0.273
GGGAACCGCUUAUAUGUCCTT against Tbx21	-0.195
GGAAAAACUCCCUCGGUACTT against Rps11	0.683
GGAUGAACUCAUGAGAGCCTT against Cyb5r4	-0.323
GGCAUUACAUUUCAAUGAATT against Serpinb12	-0.71
GCUCGUGUCAGAACCGAUGTT against Rwdd3	2.39 (active)
CCGAAUCGUCCUAAACCAATT against Cyp11a1	0.284
GGAUGAACUAUACCAUGGCTT against Tmem132c	1.07
GGAUUUGGAUUUGGAUUUUTT against Tsc22d3	0.387
GCCCACUCACACCUAUUCUTT against Olfr1388	0.406
GGCUUUUGGCUUCAACCCUTT against Slc39a14	-2.24 (active)

Sequence	z-score
GGCUCUAAAACUGUCAGACTT against Scp2d1	2.25 (active)
GGUGGUAGCUUUGUACUUUTT against Nxnl2	0.829
CCGGUUACAAACUCAACUGTT against Syne3	-0.285
GGUGUUUUCUGUGUAACCATT against Tlx1	-0.843
GCUGCUGUGACUUAGAUAATT against Cds2	-0.668
GGAAGCGUGGAAGUCUACGTT against Kcnj16	0.277
GCUUCUGCUUGUUCGCUAGTT against Usp17ld	2.7 (active)
GGGAUAUGUGAAGCCUCAGTT against Mospd3	-1.21
GGACAGAACCAUCUGAAGGTT against Aldh18a1	1.43
GCAUAAGCCACACCCUCUGTT against Cops7a	1.03
GCAUUACCAAAAGCAGUCUTT against Lyn	-1.46
GGAGGAAAGUUGUAUUUGATT against Nudt7	0.148
GCACUUCCGACUUUUUCACTT against Mettl24	-1.69
GGAGAGUUACGACGUAUUCTT against Ckb	0.23
GGCUGUCAUGCAUUAUAUGTT against Tfeb	-0.535
GGUUAAAGUCCUUCAGUAUTT against Tubb3	2.83 (active)
GGAUGAGAAUAUUGAAAGATT against 4932415M13Rik	-0.225
GGCUUGCAUCAAUAAAGAATT against Adam33	0.0554
GUGAUGUGGCCAUGUCAAUTT against Olfr641	-2.61 (active)
GGUCACUGCUAAAGCCUGATT against Stoml3	0.864
CAUUGUCAUUCUGCUGGCATT against Olfr1249	-0.0752
CCAGAUUGUCACUUGCUACTT against Skint3	1.25
GGAUCAAAUAACAAUGACATT against Hfm1	-0.567
GGAUUGUGGGUUUAUAUAATT against Olfr835	0.274
CCUGAAAUCCUGUAGCUACTT against Pgap3	1.35
GGAGACUUAUAACAUGUUUTT against Habp2	2.19 (active)
CCAAUUUCCUUUCAGACUGTT against Cxxc4	-1.2

Source: PubChem BioAssay AID1508600 (Functional Genomics Laboratory (NCATS/FGL), 2020)
